# Inconclusive results are not listed. Where a call stands in place of a potency, no number is given. The source made the active and inactive calls. Calls come from the whole dose curve; as a rule, active = well fitted curve in the direction sought with a large enough effect; inconclusive = small, poorly fitted or top-dose-only effect, or another doubt; inactive = no such curve, though single readings can be large; an effect the other way counts as inactive or inconclusive.
# How the values were obtained:
# [1] = biological target: Aldehyde dehydrogenase, mitochondrial (Homo sapiens) (UniProt P05091); assay: qHTS for Inhibitors of the Aldehyde Dehydrogenase Family (ALDH2) Primary screen (AID 2061308); note: nearly all actives have a fitted effect of over 55% in size
# [2] = biological target: Retinaldehyde dehydrogenase 3 (Homo sapiens) (UniProt P47895); assay: qHTS for Inhibitors of the Aldehyde Dehydrogenase Family (ALDH1A3) Primary screen (AID 2061315)
Compound,Potency [1],Potency [2]
O=C(Nc1nnc(-c2ccco2)o1)c1ccc(C(F)(F)F)cc1,inactive,inactive
Cc1cccc(-n2cnc3cc(C(=O)NC4CCCCC4)ccc32)c1,inactive,inactive
Cc1cc(-c2cnc(N)c3c(-c4ccc5scnc5c4)csc23)n(C)n1,inactive,inactive
CCOc1ccc(CCNC(=O)c2ccc3ccccc3n2)cc1OCC,inactive,inactive
COc1cccc(C2=Nn3c(nnc3-c3cccc(OC)c3)SC2)c1,inactive,inactive
O=C(O)c1ccc(O)c2ncc(-c3cccc(N4CCOCC4)c3)cc12,inactive,inactive
Cc1ccc(S(=O)(=O)Nc2ccccc2CNc2nc(-c3ccccc3)cs2)cc1,inactive,inactive
C=C1C(=O)O[C@@H]2/C=C(\C)CC/C=C(/C=O)[C@H](OC)[C@@H](OC(=O)C(C)C)[C@@H]12,inactive,inactive
COc1ccc(C2=Nn3c(nnc3-c3ccccc3C)SC2)cc1OC,inactive,inactive
Cc1cc(NC(=O)Nc2nnc(-c3cccnc3)s2)ccc1F,inactive,inactive
Cc1nc(NC2CCCCC2)c2nc(-c3ccccc3)n(CCN3CCCC3)c2n1,inactive,inactive
CCCCc1ccc(C(=O)Nc2ccc(S(=O)(=O)Nc3nccs3)cc2)cc1,inactive,inactive
Cc1ccccc1C(=O)N1CCc2cc(-c3nc(NC(=O)c4ccc5c(c4)OCO5)sc3C)ccc21,inactive,inactive
Cc1nc(NC2CCCCC2)c2nc(-c3ccccc3)n(C(C)CN(C)C)c2n1 (stereo unspecified),inactive,inactive
N#Cc1cc(NC(=O)Nc2cccc(-c3ccncc3)n2)ccc1Cl,inactive,inactive
CC(C)c1ccccc1-c1nc(NCc2ccc(-c3cccnc3)cc2)c2occc2n1,inactive,inactive
CN(C)C/C=C/C(=O)Nc1cccc(C(=O)Nc2ccc(Nc3nccc(-c4cccnc4)n3)cc2)c1,inactive,inactive
CCC(=O)NC(c1cccs1)c1cc(Br)c2cccnc2c1O (stereo unspecified),inactive,inactive
COc1ccc(C2=Nn3c(nnc3-c3ccccc3Cl)SC2)cc1OC1CCCC1,inactive,inactive
CCOc1ccccc1-c1nnc2n1N=C(c1ccccc1OC)CS2,inactive,inactive
CCCn1c(C)nc2c(N3CCC(N4CCN(C)CC4)CC3)nc(C)nc21,inactive,inactive

Compound,Potency [1],Potency [2]
Cc1ccc(C2=NN(CC(=O)N(C)C(C)c3ccco3)C(=O)C2)cc1 (stereo unspecified),inactive,inactive
O=S(=O)(NC1CCC(NS(=O)(=O)c2c(F)cccc2F)CC1)c1ccc2c(c1)OCCO2 (stereo unspecified),inactive,inactive
Cc1ccc(S(=O)(=O)Nc2ccc(C(=O)Nc3nc(-c4ccccc4)cs3)cc2Cl)cc1,inactive,inactive
O=C(Cn1nc(-c2cccnc2)ccc1=O)NCCc1ccccc1,inactive,inactive
O=C1CCc2cc(S(=O)(=O)NCc3ccccc3)ccc2N1,inactive,inactive
Cc1ccc(N2CCC(CNc3nc(-c4ccccc4C(C)C)ncc3F)CC2)cn1,inactive,inactive
COc1cc2ncnc(Nc3cccc(O)c3)c2cc1OC,inactive,inactive
Nc1ccc(-c2nnc(NC(=O)Nc3ccc(Cl)c(Cl)c3)s2)cc1,inactive,inactive
CCOc1ccc(CCNC(=O)c2cc3ccccc3o2)cc1OCC,inactive,inactive
CC(=O)O[C@@]12CO[C@@H]1C[C@H](O)[C@@]1(C)C(=O)[C@H](O)C3=C(C)[C@@H](OC(=O)[C@H](O)[C@@H](NC(=O)OC(C)(C)C)c4ccccc4)C[C@@](O)([C@@H](OC(=O)c4ccccc4)C12)C3(C)C (stereo partly specified),inactive,inactive
C/C1=C\CCC2=CC(OC2=O)C(C)(C)/C=C/C1=O (stereo unspecified),inactive,inactive
CN1CCC(c2cn(C)c3ccc(OS(=O)(=O)c4c(F)cccc4F)cc23)CC1,inactive,inactive
Brc1ccc(-c2csc(N3CCNCC3)n2)cc1,inactive,inactive
CCN(CC)CCn1c(-c2ccccc2)nc2c(NCc3ccccc3)nc(C)nc21,inactive,inactive
Fc1cc(Nc2nc(-c3ccncc3)nc3ccccc23)ccc1-c1ccncc1,inactive,inactive
Cc1ccc(S(=O)(=O)Nc2cc(C(=O)Nc3nc(-c4ccccc4)cs3)ccn2)cc1,inactive,inactive
COc1ccc(C2Nc3ccccc3C(=O)N2Cc2ccccc2)cc1COc1c(C)cc(NC(C)=O)cc1C (stereo unspecified),inactive,inactive
CC1(C)C[C@@H]2C[C@@](C)(CN2S(=O)(=O)c2ccc(C(=O)Nc3ccc(Cl)c(S(=O)(=O)N4CCOCC4)c3)cc2)C1,inactive,inactive
FC(F)(F)c1ccccc1-c1nc(NCc2ccc(C3CCCCC3)cc2)c2ccccc2n1,inactive,inactive
Cc1cc2c(s1)c1cnn(Cc3ccc(F)c(C)c3)c(=O)c1n2C,inactive,inactive
COc1cc(OC)cc(-c2ccc3c(-c4ccc(F)cc4)[nH]nc3n2)c1,inactive,inactive

Compound,Potency [1],Potency [2]
Cc1cc(-c2nnc3n2CCCCCC3)c(C)n1-c1ccccc1,inactive,inactive
CCCn1c(C)nc2c(NC(C)CN(C)C)nc(C)nc21 (stereo unspecified),inactive,inactive
CCCc1cc(=O)c2ccccc2n1C,inactive,inactive
CC(O)c1ccc(-c2ccc3ncnc(NCCc4cnc[nH]4)c3c2)o1 (stereo unspecified),inactive,inactive
CC(=O)Oc1ccc(C2(c3ccc(OC(C)=O)cc3)Oc3ccccc3NC2=O)cc1,inactive,inactive
COc1cccc(C2c3c(ncn(-c4ccc(C)cc4)c3=N)Oc3ccc4ccccc4c32)c1 (stereo unspecified),inactive,inactive
COc1ccc([C@H]2[C@H](c3ccccc3)C(=O)N2Cc2ccccc2)cc1COc1ccc(NC(C)=O)cc1,inactive,inactive
CCC1=CC2CN(C1)Cc1c([nH]c3ccccc13)[C@@](C(=O)OC)(c1cc3c(cc1OC)N(C)[C@H]1[C@@](O)(C(=O)OC)[C@H](OC(C)=O)[C@]4(CC)C=CCN5CC[C@]31[C@@H]54)C2 (stereo partly specified),inactive,inactive
Cc1ccccc1S(=O)(=O)Nc1cnccc1C(=O)Nc1nc(-c2ccccc2)cs1,inactive,inactive
c1cncc(CNc2ccnc(-c3ccc4c(c3)OCO4)n2)c1,inactive,inactive
COC(=O)Nc1sc2c(c1-c1nc3ccccc3s1)CCNC2,inactive,inactive
Cc1c(P(=S)(c2ccccc2)c2ccccc2)[n+]2ccccc2n1CCCCc1ccccc1,inactive,inactive
CC(=O)N1CCc2cc(S(=O)(=O)Nc3ccc(C)c(C)c3)ccc21,inactive,inactive
CC(=O)/C=C/[C@H]1[C@](C)(O)[C@@H](O)[C@H](O)C2C(C)(C)CCC[C@@]21C (stereo partly specified),inactive,inactive
c1nc(NCCc2cnc[nH]2)c2cc(-c3ccoc3)ccc2n1,inactive,inactive
Cc1ccc(-n2cnc3cc(C(=O)N4CCCCC4)ccc32)cc1,inactive,inactive
O=C(Nc1nc2cc(C(F)(F)F)ccc2s1)c1ccc(-c2cccc([N+](=O)[O-])c2)o1,inactive,inactive
S=C(Nc1ccc(Cl)c(Cl)c1)Nc1nnc(-c2ccncc2)s1,inactive,inactive
Cc1cc(NS(=O)(=O)C2CCN(C(=O)Cc3ccc(Cl)c(Cl)c3)CC2)no1,inactive,inactive
CC(C)(C)n1nc(Cc2cccc3ccccc23)c2c(N)ncnc21,inactive,inactive
Cc1ccc(-c2ccc(CNc3nc(-c4ccccc4C(C)C)ncc3F)cc2)cn1,inactive,inactive

Compound,Potency [1],Potency [2]
Cc1cc(C)nc(NC(=S)N2CCN(c3ccc(C(F)(F)F)cc3Cl)CC2)c1,inactive,inactive
COc1nccc(-c2nc(Nc3ccc(F)c(F)c3)c3ccccc3n2)c1OC,inactive,inactive
Cc1cnccc1-c1nc(Nc2ccc(F)c(F)c2)c2ccccc2n1,inactive,inactive
Nc1ccccc1OCCn1c(CCNC(=O)C2CCCCC2)nc2ccccc21,inactive,inactive
C=C(C)C(=O)O[C@H]1CC2=CC(C/C(C)=C\[C@H]3OC(=O)C(=C)[C@H]13)OC2=O (stereo partly specified),inactive,inactive
COc1ccc(OC)c(-c2nnc3n2N=C(c2c(OC)cccc2OC)CS3)c1,inactive,inactive
Cc1ccc(OCCn2c(CCNC(=O)c3cccc(C)c3)nc3ccccc32)cc1,inactive,inactive
Cn1nnnc1Sc1ncnc2scc(-c3ccc(N)cc3)c12,inactive,inactive
Fc1cc(Nc2nc(-c3ccncc3)nc3ccccc23)ccc1OCC(F)(F)F,inactive,inactive
NC(=O)C1CCN(c2nnc(-c3ccc4c(c3)OCCCO4)s2)CC1,inactive,inactive
Cc1cc(C=CC#N)cc(C)c1Nc1nc(Nc2ccc3c(c2)OCO3)c2[nH]cnc2n1,inactive,inactive
O=C1CCCC2=C1C(c1cccc(Oc3ccccc3)c1)N=C(Nc1nc3ccccc3o1)N2 (stereo unspecified),inactive,inactive
COc1cccc(NC(=O)c2cc(-c3ccc(C)c(C)c3)nc3ccccc23)c1,inactive,inactive
CC[C@@H]1C[C@]1(NC(=O)[C@@H]1C[C@@H]2CN1C(=O)[C@H](C(C)(C)C)NC(=O)OCC(C)(C)CCCCc1cccc3c1CN(C3)C(=O)O2)C(=O)NS(=O)(=O)C1CC1,inactive,inactive
COc1ccc(C2=Nn3c(nnc3-c3ccccc3Cl)SC2)cc1OC1CCOC1 (stereo unspecified),inactive,inactive
Cc1ccc(NS(=O)(=O)c2cccc(C(=O)O)c2)cc1C,inactive,inactive
CN(CCc1cnc[nH]1)c1ncnc2ccc(-c3ccc4c(c3)OCO4)cc12,inactive,inactive
O=C(/C=C/c1ccccc1)OCC1=CC[C@@H]2C(C(=O)O)=CO[C@@H](O[C@@H]3O[C@H](CO)[C@@H](O)[C@H](O)[C@H]3O)[C@H]12,inactive,inactive
CN(C)c1cccc(NS(=O)(=O)c2ccc(NC(=O)Cc3ccc(Cl)c(Cl)c3)cc2)c1,inactive,inactive
O=C(Nc1ccc(Cl)c(S(=O)(=O)N2CCOCC2)c1)c1ccc(S(=O)(=O)N2CCOCC2)cc1,inactive,inactive

# Source: PubChem BioAssay (NCATS)
